From PubChem
The full list was thinned out, with hits kept by preference.
Pf Dd2 inh: Plasmodium falciparum Dd2 growth inhibition; P. falciparum Dd2 growth, SYBR Green, 72 h; Potency, µM (top dose mostly 28.9 µM), inactives show at the top dose activity, negative = inhibition, actives largely listed as inhibitors; hit rate 4.3% among 120,000; active means well fitted inhibition curve with a large enough effect;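 further: plate controls were DMSO vehicle for no effect and reference drug for full effect; nearly all actives have a fitted effect of over 65% in size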
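Infected erythrocytes (Dd2, 0.3% parasitemia, 2.5% hematocrit final) are added to compound in RPMI-1640/Albumax II medium, grown 72 h at 37C in low oxygen, then lysed with saponin/Triton-X containing SYBR Green and read by fluorescence.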
Active calls of the source: *; i = inactive; ! = not active in a repeat; [ ] = remark or other dose. Potency means the concentration at half of the fitted maximal effect.

SMILES | Pf Dd2 inh
COc1ccccc1CNC(=O)c1ccc(-c2nc(CN3CCc4ccccc43)c(C)o2)cc1 | 10µM*
COc1cc(CN2CCCC(c3[nH]ccc3C(N)=O)C2)ccc1F (stereo not given) | -29.2%
Cc1ccc(Cl)cc1N1CCN(C(=O)C2CCN(S(=O)(=O)c3cccc4nonc34)CC2)CC1 | 6.31µM*
CN(Cc1ccc2nsnc2c1)C(=O)c1ccc(N2CCCC2=O)cc1 | 13.2%
Cc1ccccc1OCc1nc2ccccc2n1Cc1ccccc1Cl | 27.3%
O=C1NC2(CCN(Cc3ccccc3C(F)(F)F)C2)COc2ccccc21 (stereo not given) | i
OC1CC([C@@H](Cc2ccccn2)NC2CCN(Cc3ccco3)CC2)C1 (stereo not given in full) | -1.9%
COc1cccc(-c2cn3c(n2)sc2cc(C(=O)NCCc4ccccc4)ccc23)c1 | i
COc1ccc(CNC[C@H]2O[C@H](Cc3cc(COc4ccccc4)on3)CC[C@@H]2O)cc1 | 3.98µM*
C[C@@H]1CN(C(=O)NCC2CCCCC2)CC[C@@]1(O)C1CCOCC1 | -5.4%
Cc1cccc(NC(=O)Cn2c(=O)c(-c3noc(C)n3)c3n(c2=O)CCCCC3)c1 | 21.8%
CCc1ccccc1S(=O)(=O)N1CCN(C2CCN(CCC(C)C)C2=O)CC1 (stereo not given) | 10µM*
Cc1ccc(C(=O)N2CCCCCCNC(=O)[C@@H]3CCCC[C@@H]32)cn1 | -2.0%
COc1ccc(Nc2ccc3nnc(-c4ccc(C)cn4)n3n2)cc1 | -11.2%[44.1 µM]
O=C(CN1C(=O)NC2(CCOCC2)C1=O)NC1CCc2ccccc21 (stereo not given) | 60.3%
Cc1noc(C)c1-c1cc2cc(C(C)C)oc2c(-c2cccc(CO)c2)n1 | -5.5%[44.1 µM]
CCCc1noc(-c2cn(C3CCN(C(=O)c4ccc(OC)c(F)c4)CC3)nn2)n1 | -13.4%
CN1C(=O)CCCCC1C(=O)NCC1CCCCC1 (stereo not given) | 12.0%
CN(C)CCN1CCC(N2CCN(C(=O)c3ccnn3C)CC2)C1=O (stereo not given) | -24.5%
CC1=C[C@@H](CNC(=O)c2cccnc2)[C@H](C(C)C)C[C@H]1CC(=O)NCc1ccccn1 | -12.1%[44.1 µM]
CN(Cc1ccccc1)Cc1cc(C(=O)N(C)Cc2ccsc2)no1 | -13.1%
COc1ccc(NC(=O)CN2C(=O)NC(c3ccc(Cl)cc3)C3=C2COC3=O)cc1Cl (stereo not given) | -4.7%
COc1ccc(CCC(=O)NCc2ccc3c(c2)CCN3C(=O)c2ccc(C)cc2)cc1 | 20.8%
CC(=O)c1ccc(NC(=O)c2sc3nc4c(cc3c2N)N2CCC4CC2)cc1 | -14.6%
Cc1cc(OC2CN(Cc3ccc(F)cc3)C2)ccc1F | i
SMILES | Pf Dd2 inh
CN(C)c1nc(N)nc(CNC(=O)c2csc(Cc3ccccc3)n2)n1 | -11.0%
CN(C)c1cccc(-c2cnc(Nc3cccnc3)c3c2CCO3)c1 | 12.6µM*
CC(C)CCNC(=O)C1CCN(C(=O)c2cc3sccc3n2Cc2ccc(Cl)cc2)CC1 | 12.6µM*
Cc1ccc(C(=O)N2CCC[C@H]2c2nc(-c3ccccc3)no2)cc1C | -9.5%
COc1cccc(NC(=O)Cn2cc(C(=O)c3ccc(F)cc3)c(=O)c3cc(OC)ccc32)c1 | -8.2%
CC1=C[C@@H](CNC(=O)CC(C)(C)CC(=O)O)[C@H](C(C)C)C[C@H]1Cc1nc2ccc(C)cc2[nH]1 | 8.91µM*
O=C(c1cn[nH]c1)N1CC2(C1)CN([S+](=O)([O-])c1ccc(OC(F)(F)F)cc1)CC2COc1ccccc1 (stereo not given) | -4.8%
Cc1nc(C)c(C(=O)N2CCn3c(nnc3[C@@H]3C[C@@H](O)CN3Cc3ccccc3)C2)s1 | -1.9%
COc1ccc(-c2noc([C@@H]3CCCN3C(=O)c3cccc(C)c3)n2)cc1 | -6.5%
COCC1CN(C(C)=O)CC12CCN(C(=O)NCc1ccc(F)cc1)CC2 (stereo not given) | 37.8%
CCOc1ccccc1NC(=O)N1CCC(Cc2nc(-c3ccccc3)n[nH]2)C1 (stereo not given) | i
COC(=O)c1ccc2nc(C[C@@H]3C[C@@H](C(C)C)[C@H](CNC(=O)C4CCCCC4)C=C3C)[nH]c2c1 | 11.2µM*
Cc1ccc(-n2nc3c(N4CCC(C(=O)NCCc5ccccc5C)CC4)nnc(C)c3c2C)cc1 | 8.91µM*
NCC(=O)N1CCCC(N2CCN(c3cccc(C(F)(F)F)c3)CC2)C1 (stereo not given) | -18.3%
CC1=C(C(=O)Nc2ccc(C)cc2C)C(c2ccc(C(=O)O)cc2)n2nc(SCc3ccccc3)nc2N1 (stereo not given) | -5.0%
COc1cccc(NC(=O)Cn2c(C)ccc(NC(=O)Nc3ccc(C)cc3)c2=O)c1 | -23.7%
CC(C)(C)CC(=O)NC1CCN(c2cnn(Cc3ccccc3)c(=O)c2)CC1 | i
Cn1cc(CNCC2(COc3ccc(C(F)(F)F)cn3)C[C@@H](O)[C@@H](O)C2)cn1 (stereo not given in full) | i
Cc1ccc(C(=O)N2CCc3sc(C(=O)NCc4ccc(F)cc4F)cc3C2)cc1 | -14.3%
COCCN1C(=O)[C@H]2CN(Cc3cccn3C)C[C@H]2C1=O | -6.4%
O=C(Nc1cccc(-c2nnc3n2CCCC3)c1)c1ccccn1 | i
CCC(NCc1c(C(=O)N2CCCCCC2)nc2cc(C)ccn12)c1ccc(C)cc1 (stereo not given) | 10µM*
COc1ccc(C2N=C(N)Nc3nc4ccccc4n32)c(OC)c1OC (stereo not given) | -19.6%
Cc1ccccc1Cn1c(CN2CCC(C(=O)NCc3ccc(Cl)cc3)CC2)cc2ccccc21 | 14.6%
CCN(CC)CCNC(=O)c1ccc(-n2c(-c3ccccc3)cc3c2CCCC3)cc1 | 7.94µM*
SMILES | Pf Dd2 inh
O=C(NC1CCCN(c2cc(N3CCCC3)ncn2)C1)c1cccnc1 (stereo not given) | -16.5%[5.79 µM]
COc1ccc(C(=O)NC2CCN(c3cc(-c4ccc(OC)cc4)[nH]n3)C2)cc1 (stereo not given) | -9.9%
N#Cc1ccc(C(=O)N2CCCC(n3cc(-c4nc(-c5ccccc5)no4)nn3)C2)cc1 (stereo not given) | 4.47µM*
COc1ccc(-c2noc([C@@H]3CCCN3C(=O)c3cc(C)cc(C)c3)n2)cc1 | i
CCSc1nnc(-c2ccccc2NC(=O)C(CC)n2cccn2)c(=O)[nH]1 (stereo not given) | 15.8%
O=C1NC2(CCCN(C(=O)c3ccccc3F)C2)Oc2ccccc21 (stereo not given) | -12.4%[44.1 µM]
Cc1ccccc1S(=O)(=O)N1CCCC(Cc2noc(-c3cccnc3)n2)C1 (stereo not given) | -12.2%
CCc1nc2c(c(-c3ccc(Cl)cc3)n1)CN(Cc1cccc(OC)c1)CC2 | 10µM*
CN1CCc2c([nH]c3ccccc23)C12CCN(C(=O)Cc1cccnc1)CC2 | -27.0%
Cc1ccccc1CNC(=O)C1CCN(c2nnc(C)c3c(C)n(-c4ccccc4)nc23)CC1 | i
CC(C)NC(=O)N1CCC2(CC1)CN(C(=O)Cc1ccccc1)CCO2 | -19.2%
O=C(c1nc(-c2ccc(Cl)cc2Cl)c2ccccn12)N1CCCC1 | -15.1%
O=C(C1CCCC1)N1CCN(c2cc(-c3ccccc3)[nH]n2)CC1 | i
CC(C)CCN1CC(Oc2ccc(F)c(F)c2)C1 | 3.4%[44.1 µM]
Cc1cnc(-c2ccccc2)n1C1CCCNC1 (stereo not given) | 6.31µM*
Cn1cccc1C(=O)N[C@H]1C[C@H]2C(=O)Nc3cc(Cl)ccc3C(=O)N2C1 | -21.1%[44.1 µM]
Cc1ccc(NC(=O)N2C[C@@H](F)C[C@H]2C(=O)N2CCc3ccccc3C2)cc1Cl | 2.7%
CCCNC(=O)C1COC2(CCN(C(=O)CC)CC2)N1C(=O)c1cccc(OC)c1 (stereo not given) | 1.5%
Cc1cccc(C)c1Nc1c(-c2ccc(N3CCOCC3)cc2)nc2ncccn12 | -5.9%
O=c1c2c(CO)c(-c3ccccc3)nn2ccn1Cc1ccccc1F | -10.0%
CCc1ccccc1N(C)C(=O)c1cc2c(Cl)nc3ccc(C)cc3c2s1 | 94.7%[5.79 µM]
Oc1ccc(-c2nc(C3CC3)nc3c2CN(Cc2ccsc2)CC3)cc1 | 7.08µM*
CN1CCN(CCCNC(=O)c2c(OCC3CC3)cc(=O)n3c2CCCCC3)CC1 | 52.9%
c1ccc(Nc2cnc3ccc(N4CCOCC4)nn23)cc1 | i
COCC(=O)N1CCc2nc(-c3ccccc3)nc(-c3ccc(OC)cc3)c2C1 | -8.4%
CCN1C(=O)C2CC3(CCN(C(=O)CC4CCCC4)CC3)CN2C1=O (stereo not given) | -5.3%
COc1ccc(-c2nc(-c3ccccc3)nc3c2CN(C(=O)c2ccccc2C)CC3)cc1 | 10µM*
